Screens: PubChem, National Center for Advancing Translational Sciences (NCATS)
This is a sample that favours compounds with a hit; in the whole collection about 5.9% have one here.
GLP1R cytotox – cytotoxic in the GLP-1 receptor inverse agonist counter-screen. HEK293 cAMP-luciferase reporter cells, luminescence, 24 h. Potency, µM (doses to about 38.3 µM), for inactives: at the highest dose activity change, negative = inhibition, most hits filed as inhibitors. 410,000 tested, 0.13% active;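 also: loss of luciferase light is scored as toxicity; % is scaled to controls: 0 for no effect and ±100 for the full control effect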
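MLSMR compounds, 24 hr on cells at 37 deg C/5% CO2; luminescence after luciferase reagent (12 min RT). Inhibition counted as the undesired cytotoxic outcome.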
GLP-1R agonist – GLP-1 receptor (human) agonism. P43220. HEK293 GLP-1R CRE-luciferase, luminescence, 4-6 h; cells express a hypersensitive GLP-1R form. Potency, µM (highest dose often 45.6 µM), for the others: at the highest dose activation, most hits filed as activators. 380,000 tested, 0.007% active; also: % of control where 0% means no effect
Gal4-VP16 FLuc – counter-screen for ROR gamma inhibitors: Gal4-VP16 reporter; AID 2546; Potency, µM (top dose mostly 53.6 µM), for inactives: at the top dose activity, negative = inhibition, usual class: inhibitors; Drosophila S2 Gal4-VP16 UAS-luciferase, luminescence, 20 h; 310,000 tested, 3.5% active;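 also: Gal4-VP16 expression switched on by copper sulfate through the metallothionein promoter; % is scaled to controls: 0 for no effect and ±100 for the full control effect; nearly all actives have a fitted effect of over 50% in size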
GLP1R inv ag – acts as inverse agonist at human GLP-1 receptor. Potency, µM (doses to about 38.3 µM), without a hit: top-dose activity change, negative = inhibition, hits mostly inhibitors. P43220. HEK293 GLP-1R CRE-luciferase, luminescence, 24 h; GLP-1R form is constitutively active. 410,000 tested, 1.6% active; also: % is scaled to controls: 0 for no effect and ±100 for the full control effect; nearly all actives have a fitted effect of over 55% in size
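Readout was luciferase luminescence, measured 12 min after detection reagent at room temperature. Beforehand, GLP-1R reporter HEK293 cells had sat 12 h, then received compounds for 24 hr at 37 deg C.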
RORgamma inh – ROR gamma (mouse) transcription inhibition | P51450 | Potency, µM (top dose mostly 53.6 µM), without a hit: at the highest dose activity change, negative = inhibition, actives largely listed as inhibitors | Drosophila S2 Gal4-RORgamma UAS-luciferase reporter, 20 h | 310,000 tested, 5.4% active | AID 2551; also: % is scaled to controls: 0 for no effect and ±100 for the full control effect; nearly all actives have a fitted effect of over 60% in size
Target sequence (P51450 whole entry, looked up, the tested form may be a part): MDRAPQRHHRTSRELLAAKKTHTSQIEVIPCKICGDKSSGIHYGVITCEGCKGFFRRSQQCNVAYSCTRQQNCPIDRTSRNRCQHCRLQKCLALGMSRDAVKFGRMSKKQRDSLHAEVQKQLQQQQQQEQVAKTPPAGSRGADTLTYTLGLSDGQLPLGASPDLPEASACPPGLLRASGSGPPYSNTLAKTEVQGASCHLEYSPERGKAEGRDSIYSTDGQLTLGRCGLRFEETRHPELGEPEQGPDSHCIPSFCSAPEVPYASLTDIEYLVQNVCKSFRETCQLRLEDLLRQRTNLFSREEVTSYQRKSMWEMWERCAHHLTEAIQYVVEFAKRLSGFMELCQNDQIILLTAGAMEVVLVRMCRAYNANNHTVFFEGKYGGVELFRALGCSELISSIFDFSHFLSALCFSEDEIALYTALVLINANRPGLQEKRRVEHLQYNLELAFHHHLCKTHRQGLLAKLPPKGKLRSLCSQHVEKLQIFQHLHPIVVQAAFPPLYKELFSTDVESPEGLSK
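Luciferase reporter read in Schneider cells carrying Gal4-RORγ (mouse) and UAS-Photinus luciferase; cells given compound 1 h before 700 uM copper sulfate induction, then incubated 20 h at ambient temperature.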
Starred values were filed as active, the others as inactive; ? = inconclusive; . = no result given; [ ] = dose if it differs, or a comment. Calls follow the shape of the dose curve; as a rule, active = well fitted curve in the direction sought with a large enough effect; inconclusive = small, poorly fitted or top-dose-only effect, or another doubt; inactive = no such curve, though single readings can be large; an effect the other way counts as inactive or inconclusive. Potency is read from the fitted curve at half-maximal effect.

SMILES	GLP1R cytotox	GLP-1R agonist	Gal4-VP16 FLuc	GLP1R inv ag	RORgamma inh
S=C(NCc1ccccc1)Nc1ccncc1	-2%	-1%	14µM*	-24%	-11%
Cc1cccc(NC(=S)N(CCN2CCOCC2)Cc2ccccc2F)c1	?	7%	-69%	?	13µM*
COc1ccc2nc(NNC(=O)C3COc4ccccc4O3)sc2c1 (stereo unspecified)	5%	10%	?	-12%	2.8µM*
CC1=NN(C(=O)c2ccc(Cn3cc(Br)c([N+](=O)[O-])n3)o2)C(O)(C(F)(F)F)C1 (stereo unspecified)	?	8%	11µM*	-32%	4.5µM*
CCOC(=O)c1c(CSc2ccccc2)n(C)c2cc(Br)c(OC)c(O)c12	-13%	15%	?	?	?
Cc1ccc2oc(-c3cccc(N)c3)nc2c1	1%	0%	?	?	11µM*
N#CCCN(C(=O)CCl)c1cccc(Cl)c1	-13%	-5%	-27%	2.2µM*	13µM*
CC(=O)c1ccc(-c2c(C3C4C=CCCC4(C)C(=O)N3Cc3ccccc3)ccc3ccccc23)cc1 (stereo unspecified)	.	.	3%	.	?
COc1cc(NC(=O)CC(c2cccs2)N2Cc3ccccc3C2=O)cc(OC)c1OC (stereo unspecified)	-11%	-1%	.	0%	.
O=C(N/N=C/c1ccc2c(c1)OCO2)c1cc(-c2ccccc2)nc2ccccc12	-31%	-24%	?	-6%	?
O=C(NC(=S)Nc1nc2ccccc2s1)c1ccco1	?	10%	1.3µM*	?	0.89µM*
C[C@H](CO)N1C[C@H](C)[C@H](CN(C)C(=O)Nc2ccc(F)cc2)OCc2ccccc2-c2c(n(C)c3ccccc23)C1=O	-22%	-1%	.	10µM*	.
C=CCSc1n[nH]c(-c2cccs2)n1	-11%	2%	?	9%	11µM*
CC(=O)c1sc(Nc2nc3ccc(F)cc3s2)nc1C	142%	0%	11µM*	?	3.2µM*
COc1ccc(C2c3c(n(C)c4ccccc34)C(=O)N2CC(=O)Nc2ccccc2F)cc1 (stereo unspecified)	-34%	.	.	?	.
Cc1ccc(C)c(NC(=O)c2cc(=O)c3cc(C)cc(C)c3o2)c1	1%	.	.	5%	.
CCOc1ccc(OCc2ccc(C(=O)O)o2)cc1	-19%	-14%	15%[0.365 µM]	?	10µM*
Cc1ccc(N2CC(NC(=O)C3CCCCC3)CC2=O)cc1 (stereo unspecified)	2%	.	.	12%	.
COC(=O)c1ccc2c(=O)n(-c3ccccc3)c(=S)[nH]c2c1	-10%	-2%	?	18%	1.8µM*
Cc1cc2c(NC3CCCCC3)ncnc2s1	10%	-1%	13µM*	?	?
COc1ccc(NC(=O)c2ccc3ccccc3c2)cc1	-2%	-1%	-2%	8%	-33%
COc1ccc(N(Cc2cccs2)C(=O)Nc2cccc(Cl)c2)cc1	-1%	.	.	10µM*	.
COc1ccccc1CNC(=S)NC1CCCCC1	?	9%	10µM*	?	2.2µM*
COC(=O)C1=C(C)NC(C)=C([N+](=O)[O-])[C@@H]1c1ccccc1C(F)(F)F	.	.	3%	.	-2%
CN(C)c1ccc(C(=S)N2CCCCCC2)cc1	5%	24%	-21%	0%	20µM*
SMILES	GLP1R cytotox	GLP-1R agonist	Gal4-VP16 FLuc	GLP1R inv ag	RORgamma inh
COc1cccc(OC)c1C(=O)NC(=S)NCc1ccccc1	14%	-1%	?	-14%	10µM*
C[C@@H](c1ccccc1)N1C(=O)[C@H]2[C@H]3[C@H](O)[C@H](O)C/C(=N/OCc4ccccc4)[C@@H]3CC[C@@H]2C1=O	.	.	-4%[10 µM]	.	15%[10 µM]
COC(=O)C(NS(=O)(=O)CCl)C(C)C (stereo unspecified)	.	.	0%	.	4%
COc1ccc(N(C)S(=O)(=O)c2cccc(C(=O)NC3=NCCS3)c2)cc1	2%	5%	?	9%	6.3µM*
CCOC(=O)c1c(-c2ccc(OC)cc2)csc1NC(=O)CSc1ccccc1	4%	0%	12%	4.5µM*	2%
C=CCOC(/C=C/c1ccccc1)CC (stereo unspecified)	.	.	-2%	.	-8%
Cc1ccc(-c2nnn(CC(=O)N(Cc3ccco3)C(C(=O)NC(C)(C)C)c3ccc(C)o3)n2)o1 (stereo unspecified)	1%	0%	1%	1.3µM*	25%
CC(=O)Nc1c(C)ccc2nsnc12	0%	-9%	-6%	-4%	?
COc1ccc2cc(-c3cc(C(=O)OCC(=O)Nc4c(C)n(C)n(-c5ccccc5)c4=O)c4ccccc4n3)ccc2c1	24%	-2%	?	-8%	7.1µM*
COc1cc(C(=S)N2CCC(C)CC2)ccc1O	-17%	-4%	?	0%	-17%
COC(=O)[C@H](CCSC)NC(=O)C/C=C\[C@@H](C)[C@@H](CO)OC	.	.	-7%[10 µM]	.	-5%[10 µM]
S=C(NCc1ccccc1)NCc1ccccc1Cl	?	5%	20µM*	?	13µM*
N=c1n(CCN2CCOCC2)c2ccccc2n1CC(=O)c1cccc([N+](=O)[O-])c1	-24%	9%	2%	-21%	18%
COc1ccc2c(c1)C(=O)[C@@H](OC(=O)N[C@H]1CCCc3ccccc31)[C@H](c1ccc(OC)c(Br)c1)O2	.	.	-3%	.	12%
S=c1[nH]nc(-c2ccccn2)n1/N=C/c1c(Cl)cccc1Cl	-7%	-2%	1%	11%	?
COc1ccc2c(c1)C(=O)[C@H](OC(=O)NCCOc1ccccc1)[C@@H](c1ccc(OC)c(Br)c1)O2	.	.	0%	.	0%
Oc1ccc(/C=N/Nc2ccccc2)cc1	-1%	4%	-3%	?	1%
COc1cc(N/N=C/c2ccccc2O)ncn1	?	4%	7.1µM*	-24%	7.1µM*
CC(C)c1ccc(/C=C/C(=O)NC(=S)NN2CCOCC2)cc1	?	-1%	4.5µM*	42%	4µM*
